# Measured values published in PubChem BioAssay AID652054 (National Center for Advancing Translational Sciences (NCATS), 2013).
# Among all 360,000 compounds or so, about 9,100 (2.5%) were called active. Inconclusive results (about 4%) are left out. Shown is part of a subset that was picked to be rich in actives. Unmarked numbers belong to inactive results. Cut-off read from the data, not from the text of the source: active = max response below about -50%; inconclusive = no clear call, values can overlap the other calls; inactive = above that.
# Target: D(3) dopamine receptor (Homo sapiens) (UniProt P35462)
# Sequence (P35462 whole entry, looked up): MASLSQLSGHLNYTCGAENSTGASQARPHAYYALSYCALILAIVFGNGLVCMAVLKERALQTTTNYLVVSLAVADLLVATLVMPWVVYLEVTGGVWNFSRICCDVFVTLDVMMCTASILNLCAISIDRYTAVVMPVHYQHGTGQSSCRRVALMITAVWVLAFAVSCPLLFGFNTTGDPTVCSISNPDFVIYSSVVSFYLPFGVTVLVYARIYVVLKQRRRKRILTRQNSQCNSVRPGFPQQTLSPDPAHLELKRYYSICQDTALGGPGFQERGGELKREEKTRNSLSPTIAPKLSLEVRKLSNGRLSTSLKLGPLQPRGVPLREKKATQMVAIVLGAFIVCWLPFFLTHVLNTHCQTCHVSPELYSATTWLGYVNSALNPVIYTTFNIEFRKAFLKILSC
# Test: qHTS of D3 Dopamine Receptor Antagonist: qHTS
# Conditions: D3R cells, DiscoveRx beta-arrestin luminescence, antagonist mode; stronger effect = lower value
# Source text: D3 DARs represent a very important target for the treatment of several neuropsychiatric disorders. Indeed, one of the most promising therapeutic applications for the D3 DAR is in the area of addiction and related disorders. […] These findings have been observed with a number of addictive substances including cocaine, amphetamine, nicotine, and alcohol. […] Antagonism of the D3 DAR may also be therapeutic in the treatment of schizophrenia or psychosis. […] Since the D3 DAR is expressed in areas of the CNS associated with the control of mood and emotion, it has been hypothesized that selective antagonism of the D3 DAR may be effective in treating psychosis without inducing the motor side effects typically seen with D2 DAR antagonists.
# This part of the project aims to discover novel antagonist.
# NIH Chemical Genomics Center [NCGC]
# NIH Molecular Libraries Probe Centers Network [MLPCN]
# Assay Submitter (PI): David Sibley, NINDS
# Freshly passaged cells are plated in 1536 well white, solid bottom plates at a density of 1500 cells/well in 3microl of complete media. After an overnight incubation at 37 degrees C in 5% CO2, cells are loaded with 23nl of test compound from the compound library (as well as dopamine controls) using a 1536 pintool and incubated at 37 degrees C for 90 minutes. Two microliters of DiscoveRx reagent is then added to all cells, and they are incubated for an additional 30 - 60 minutes at room temperature. Following incubation, luminescence is measured on a ViewLux CCD-based luminometer reader using a 20 sec exposure time.
# % is set by controls: 0 for no effect and ±100 for the full control effect.
row,SMILES,"max response, negative = inhibition"
1,CC(C)c1ccc(OCC(=O)N2CCN(C)CC2)c(Br)c1,-52% (active)
2,Cc1nc2nc(C)c(CCC(=O)N3CCC4(CC3)OCCO4)c(C)n2n1,-10.8%
3,CN1CCN(Cc2ccccc2C(F)(F)F)CC1,-22.2%
4,CN1CCN(C(=O)COc2ccc(C(C)(C)C)cc2Br)CC1,0%
5,c1cncc(CNCCc2c[nH]c3ccccc23)c1,14.8%
6,Cn1cc(C(=O)OCC(=O)N2CCCC2)c2ccccc21,0%
7,CN1CCC(OC(=O)c2cccc(F)c2)CC1,-13.8%
8,O=c1[nH]c2ccccc2n1C1CCN(C(c2ccccc2)c2nnnn2Cc2ccccc2)CC1 (stereo not given),71.4%
9,CC(Cc1ccccc1)NCCC(c1ccccc1)c1ccccc1 (stereo not given),-75.4% (active)
10,Cc1cc(C)cc(NC(=S)NC2CC3CCCC(C2)N3Cc2cccs2)c1 (stereo not given),-81.8% (active)
11,O=C1NCN(c2ccccc2)C12CCN(C(c1cccs1)c1nnnn1C1CCCCC1)CC2 (stereo not given),-8.63%
12,Nc1ccc(C(=O)N/N=C2/CN3CCC2CC3)cc1,-6.03%
13,CCC1(CC(C)c2ccccc2)C(=O)NC(=O)NC1=O (stereo not given),6.61%
14,CCOC(=O)[C@]12Cc3ccccc3[C@H]1N(C1CCCCC1)C(=O)c1cc(OC)ccc12,-14.9%
15,CC(=O)OC1C2(CC3N4C(=O)C5(CO)SSC4(CC31O)C(=O)N5C)OC(C)C(C)(C)C2=O (stereo not given),-98.1% (active)
16,c1ccc(C(CN2CCCCC2)c2ccccc2)cc1,5.85%
17,Oc1cc2c(cc1CN1CCN(c3ccccc3)CC1)OCO2,-71.5% (active)
18,C[C@H]1CN([C@@H](C)CO)C(=O)CCCn2nncc2CO[C@H]1CN(C)C(=O)Oc1cccc2ccccc12,27%
19,Fc1cccc(F)c1CN1CCN(Cc2c(F)cccc2F)CC1,-59.3% (active)
20,COc1ccc(N=Cc2c(O)n(C)c(=O)[nH]c2=O)cc1,-8.25%
21,COc1cccc(CN2CCCC(C(=O)c3ccccc3SC)C2)c1O (stereo not given),-25.9%
22,C[C@]12CCC3C(CC[C@H]4[C@H](O)[C@H](O)CC[C@]34C)C1CC[C@@H]2O (stereo not given in full),2.6%
23,CCn1cc(CN2CCCC(C(=O)c3cccc(C(F)(F)F)c3)C2)cn1 (stereo not given),-84.1% (active)
24,O=C(CCN1CCCCC1)NCC(=O)Nc1ccc(Br)cc1C(=O)c1ccccc1,-29.9%

row,SMILES,"max response, negative = inhibition"
1,Cc1cccc(-n2c(C)nc3cc(C(=O)N4CCC5(CC4)OCCO5)ccc32)c1,-5.12%
2,CCN1CC2C3CCC(C)(O3)C2C1 (stereo not given),-7.4%
3,CC1(C)Cc2c(C#N)c(N3CCNCC3)nc(-c3ccco3)c2CS1,-15.4%
4,O=c1[nH]c2ccccc2n1C1CCN(C(c2ccnc3ccccc23)c2nnnn2Cc2ccccc2)CC1 (stereo not given),9.58%
5,Cn1c(O)c(C(=Nc2ccc(F)cc2)c2ccccc2)c(=O)n(C)c1=O,-8.88%
6,O=C1NC(=O)C(Cc2ccccc2)C(=O)N1,4.35%
7,O=[N+]([O-])c1ccc(C2C3C(c4ccccc4)=NC4(CCCCC4)N32)cc1 (stereo not given),4.9%
8,CCOC(=O)CC(SP1(=S)OCC2(CCCCO2)C(C2CCCCO2)O1)C(=O)OCC (stereo not given),0.24%
9,CC(C)c1ccc(O)c(CN2CCN(c3ccccc3)CC2)c1,-71% (active)
10,CSc1ccc(C(=O)C2CCCN(Cc3ccn[nH]3)C2)cc1 (stereo not given),2.56%
11,O=P(OC1=CCCCC1)(c1ccccc1)c1ccccc1,16.2%
12,Cc1ccsc1C(=O)C1CCCN(Cc2ccc(O)cc2)C1 (stereo not given),-22.3%
13,COc1ccc2c(c1O)-c1cccc3c1[C@@H](C2)N(C)CC3,-64.4% (active)
14,Cc1nc2ccccn2c1P(=S)(N1CCCCC1)N1CCCCC1,12%
15,Cc1ccc(Cn2c(C)c3cnn(CC(=O)N4CCC5(CC4)OCCO5)c(=O)c3c2C)cc1,3.94%
16,OC(Cn1c2ccccc2c2ccccc21)C[n+]1ccccc1 (stereo not given),-9.75%
17,c1ccc(N2Cc3ccccc3-n3nncc3C2)nc1,-20.4%
18,Cc1ccc(Cn2nnnc2CN2CCC(n3nnc4ccccc43)CC2)cc1,-69% (active)
19,CCN1CCN(C(=O)Cc2coc3cc(C)cc(C)c23)CC1,-9.21%
20,COc1ccc(-n2nnnc2C(c2cccc3ccccc23)N2CCC(n3c(=O)[nH]c4ccccc43)CC2)cc1 (stereo not given),117%
21,Cc1cccc(NC(=O)N2CC3CC(C2)c2cccc(=O)n2C3)c1 (stereo not given),8.44%
22,c1cncc(CNC2=NCCC2)c1,-0.0969%
23,CCOC(=O)[C@]12Cc3cc(OC)ccc3[C@H]1N(C(C)C)C(=O)c1ccccc12,0.502%
24,CC(C)n1c(=O)c(C=Nc2ccc(Br)cc2)c(O)n(Cc2ccco2)c1=O,-0.258%

row,SMILES,"max response, negative = inhibition"
1,O=C1C2CCN(CC2)C1(CO)CO,5.89%
2,COC1=C[C@@H]2[C@@H]3Cc4ccc(OC)c(O)c4[C@]2(CCN3C)CC1=O,2.57%
3,CCOC(=O)C1CN(C)CCC1=O (stereo not given),-50.3% (active)
4,CCN1CCN(Cc2cc(OC)c3c(c2)OCO3)CC1,2.18%
5,CCC(=O)CC(c1ccc([N+](=O)[O-])cc1)c1c(O)c2ccccc2oc1=O (stereo not given),-88.6% (active)
6,COc1ccc(C(=O)C2CCCN(Cc3ccc(C)s3)C2)cc1OC (stereo not given),1.99%
7,CC(=O)N1CN2CN(C(C)=O)CC(C(=O)c3ccc(Br)cc3)(C2)C1,2.09%
8,CC(=O)C1(O)CCC2C3CCC4=C(Cl)C(=O)CCC4(C)C3CCC21C (stereo not given),-13.9%
9,COC(=O)CN(CCCl)P1(=O)OCCCN1CCCl (stereo not given),9.55%
10,Cc1cc(=O)oc2c(C)c(OCC(=O)N3CCN(Cc4ccc5c(c4)OCO5)CC3)ccc12,0.853%
11,Cc1ccc(-n2c(-c3ccc([N+](=O)[O-])cc3)nc3ccccc3c2=O)cc1,7.83%
12,Cc1cc2ccccn2c1C(C[N+](=O)[O-])c1c(F)cccc1Cl (stereo not given),-52.4% (active)
13,Fc1ccc(C2N3CCCN23)cc1 (stereo not given),17.3%
14,COc1ccc(C(=O)C2CN(C)CC2C(=O)c2ccc(OC)cc2)cc1 (stereo not given),-1.15%
15,COc1c(O)ccc2c1-c1c3c(cc4c1C(C2)N(C)CC4)OCO3 (stereo not given),-20.5%
16,CC(C)c1ccc(OCC(=O)N2CCCN(C)CC2)cc1,-7.58%
17,COC(=O)C1=C(c2ccc(OCc3ccccc3)cc2)C[C@@H]2CC[C@H]1N2C(=O)NCc1ccc(Cl)cc1,-2.39%
18,Clc1ccc2nc3c(c(-c4ccccc4)c2c1)CNCC3,-1.49%
19,CCOc1ccc(CN(CCCl)CCCl)cc1C(=O)OC,-27.4%
20,Clc1cccc(Cl)c1Cl,-21.5%
21,CCOc1cccc(=NC2CCCCC2)c2c(C)[nH]c(C)c12,13.5%
22,CN(C)S(=O)(=O)c1cc(C(=O)N2CCC(C(=O)O)(c3ccccc3)CC2)ccc1Cl,-1.23%
23,COc1ccc(C2C=C(C)Oc3c2c(=O)oc2ccccc32)cc1OC (stereo not given),1.55%
24,Cc1ccc(CN2CCCC(C(=O)c3ccc4c(c3)OCO4)C2)cc1C (stereo not given),-74.3% (active)

row,SMILES,"max response, negative = inhibition"
1,CC(=O)NC(=O)NC(C)Cc1ccccc1 (stereo not given),0%
2,O=C(COC(=O)Cc1ccccc1)Nc1ccc(F)cc1,6.49%
3,CCC(=O)OC(Cc1ccccc1)(c1ccccc1)C(C)CN(C)C (stereo not given),-66% (active)
4,CCC/C(=N\O)c1c[nH]c2ccccc12,-19.7%
5,Fc1ccc(N2CCN(Cc3ccc4c(c3)OCO4)CC2)cc1,-111% (active)
6,Cc1ccc(C2CN(C)CC2C(=O)c2ccc(F)cc2)cc1 (stereo not given),-102% (active)
7,C=CCN1C(=O)NC(=O)/C(=C/c2ccc(OCC(=O)Nc3ccc(C)cc3)cc2)C1=O,-2.43%
8,COc1cc(C(c2c(O)c3ccccc3oc2=O)c2c(C)n(C)n(-c3ccccc3)c2=O)ccc1O (stereo not given),9.1%
9,O=C(Cc1ccccc1[N+](=O)[O-])N1CCN(Cc2ccc3c(c2)OCO3)CC1,-4.07%
10,CC(C)Oc1cccc(C(=O)C2CCCN(C3CCOCC3)C2)c1 (stereo not given),-5.82%
11,CC1CCC(N(C)C2CCN(C)CC2)CC1 (stereo not given),-17.4%
12,COc1ccccc1CN1CCN(C(=O)Cc2ccccc2)CC1,-24%
13,CCOC(=O)C(O)(c1ccc(NC(=O)c2ccco2)c(OC)c1)C(F)(F)F (stereo not given),44%
14,CC(C)CN1Cc2cc(N3CCCCC3)ccc2-n2nncc2C1,-13.6%
15,CC(=O)NCC1=C(c2ccc3ccccc3c2)C[C@@H]2CC[C@H]1N2Cc1ccco1,-16.9%
16,c1cc2c(cc1C1OCC3C(c4ccc5c(c4)OCO5)OCC13)OCO2 (stereo not given),1.57%
17,O=C(N/N=C/c1c(O)n(C2CC2)c(=S)[nH]c1=O)c1ccccc1,-25.4%
18,Cc1ccc(P(=S)(c2ccc(C)o2)N2CCOCC2)o1,14%
19,CN(C)CC1Oc2ccccc2OC1(O)c1ccccc1 (stereo not given),-95.3% (active)
20,C[C@]12CC[C@H](O)CC1=C([N+](=O)[O-])CC1C2CC[C@@]2(C)C1CC[C@@H]2O (stereo not given in full),10.3%
21,COC(=O)C[C@H]1CC[C@H]2NC[C@@H](O)COC[C@@H]2O1,0.0579%
22,CN(C)CCN(CC1CCCN(Cc2ccccc2F)C1)C(=O)Cc1ccc(F)c(F)c1 (stereo not given),-0.712%
23,O=C(O)C1CSC(c2cccnc2)N1 (stereo not given),-75.1% (active)
